Experimental data reported in the supplement of paper PMC6089552.
Among all 3,200 compounds or so, about 300 (9.4%) showed activity. The list comes from a sample in which actives are over-represented; it also holds similar structures and randomly drawn compounds.

System: A673/TR/shEF
Test: cell viability (LOESS-normalised, relative to median of negative controls) (log2 ratio); higher = more viable cells (less compound effect), active = hit call of the paper (over 3 MAD below the median)
Conditions: treatment time: 72 h
Summary of the method: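 Viability of A673/TR/shEF Ewing sarcoma cells was determined by CellTiter-Glo luminescence. The cells, at 1,500 per well in 384-well plates, were grown with or without doxycycline from 24 h before compound addition to switch on EWS-FLI1 shRNA knockdown, then exposed for three days to library compounds at two or more concentrations or to DMSO controls. Signals were LOESS-corrected plate by plate, normalised to the negative-control median and log2-transformed.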

[1] = 0.25 µM, library screen: screen1, EWS-FLI1 expression: high (no doxycycline)
[2] = 0.25 µM, library screen: screen1, EWS-FLI1 expression: low (doxycycline-induced shRNA knockdown)
[3] = 2.5 µM, library screen: screen1, EWS-FLI1 expression: high (no doxycycline)
[4] = 2.5 µM, library screen: screen1, EWS-FLI1 expression: low (doxycycline-induced shRNA knockdown)
[5] = 0.025 µM, library screen: screen1, EWS-FLI1 expression: high (no doxycycline)
[6] = 0.025 µM, library screen: screen1, EWS-FLI1 expression: low (doxycycline-induced shRNA knockdown)
[7] = 25 µM, library screen: screen1, EWS-FLI1 expression: high (no doxycycline)
[8] = 25 µM, library screen: screen1, EWS-FLI1 expression: low (doxycycline-induced shRNA knockdown)
[9] = 0.25 µM, library screen: screen2, EWS-FLI1 expression: high (no doxycycline)
[10] = 0.25 µM, library screen: screen2, EWS-FLI1 expression: low (doxycycline-induced shRNA knockdown)
[11] = 2.5 µM, library screen: screen2, EWS-FLI1 expression: high (no doxycycline)
[12] = 2.5 µM, library screen: screen2, EWS-FLI1 expression: low (doxycycline-induced shRNA knockdown)
[13] = 0.103 µM, library screen: screen3, EWS-FLI1 expression: high (no doxycycline)
[14] = 0.103 µM, library screen: screen3, EWS-FLI1 expression: low (doxycycline-induced shRNA knockdown)
[15] = 0.308 µM, library screen: screen3, EWS-FLI1 expression: high (no doxycycline)
[16] = 0.308 µM, library screen: screen3, EWS-FLI1 expression: low (doxycycline-induced shRNA knockdown)
[17] = 0.926 µM, library screen: screen3, EWS-FLI1 expression: high (no doxycycline)
[18] = 0.926 µM, library screen: screen3, EWS-FLI1 expression: low (doxycycline-induced shRNA knockdown)
[19] = 2.8 µM, library screen: screen3, EWS-FLI1 expression: high (no doxycycline)
[20] = 2.8 µM, library screen: screen3, EWS-FLI1 expression: low (doxycycline-induced shRNA knockdown)
[21] = 8.3 µM, library screen: screen3, EWS-FLI1 expression: high (no doxycycline)
[22] = 8.3 µM, library screen: screen3, EWS-FLI1 expression: low (doxycycline-induced shRNA knockdown)
[23] = 25 µM, library screen: screen3, EWS-FLI1 expression: high (no doxycycline)
[24] = 25 µM, library screen: screen3, EWS-FLI1 expression: low (doxycycline-induced shRNA knockdown)

Measured: cell viability (log2)

NC(=Nc1nc2ccccc2o1)NC(=O)c1sc2ccccc2c1Cl
inactive: [1] 0.078 | [2] 0.000721 | [3] 0.0829 | [4] -0.0453

O=C1c2ccccc2-c2n[nH]c3cccc1c23
active: [7] -0.11
inactive: [5] 0.132 | [6] 0.0656 | [1] 0.181 | [2] -0.0312 | [3] -0.0168 | [4] 0.228 | [8] 0.104

COC1=C(OC)C(=O)c2ccccc2C1=O
inactive: [9] 0.153 | [10] 0.0608 | [11] 0.12 | [12] 0.0758

CCC(C)CCCCC(=O)NC(CCNCS(=O)(=O)O)C(=O)NC(C(=O)NC(CCNCS(=O)(=O)O)C(=O)NC1CCNC(=O)C(C(C)O)NC(=O)C(CCNCS(=O)(=O)O)NC(=O)C(CCNCS(=O)(=O)O)NC(=O)C(CC(C)C)NC(=O)C(CC(C)C)NC(=O)C(CCNCS(=O)(=O)O)NC1=O)C(C)O (centres undefined)
inactive: [1] 0.117 | [2] 0.0486 | [3] 0.103 | [4] -0.0146

CC(C)(O)CC[C@@H](O)[C@@](C)(O)[C@H]1CC[C@@]2(O)C3=CC(=O)[C@@H]4C[C@@H](O)[C@@H](O)C[C@]4(C)[C@H]3CC[C@]12C
inactive: [1] 0.0407 | [2] 0.101 | [3] 0.0783 | [4] 0.0234

C=C1C(CCl)(CCl)C2(Cl)C(Cl)C(Cl)C1(Cl)C2(Cl)Cl (centres undefined)
inactive: [1] 0.0656 | [2] 0.021 | [3] 0.0692 | [4] 0.132

COC(=O)[C@@H]1OC(=O)C2OC23[C@@]1(C)CCC1[C@@]2(C)CCC(=O)C(C)(C)C2C[C@@H](OC(C)=O)[C@]13C (some centres undefined)
inactive: [1] 0.0302 | [2] 0.00682 | [3] 0.123 | [4] 0.0574

COC(=O)/C=C/c1cc(O)ccc1O
inactive: [5] 0.177 | [6] 0.0349 | [1] 0.18 | [2] 0.0134 | [9] 0.108 | [10] 0.184 | [4] -0.137 | [11] 0.0473 | [12] 0.11
active: [3] -0.379 | [7] -0.809 | [8] -0.511

COc1cc(/C=C/C(=O)O)ccc1O
inactive: [1] 0.0581 | [2] -0.0401 | [3] 0.12 | [4] -0.00647

O=C(/C=C/c1ccc(O)cc1O)c1ccccc1
inactive: [1] 0.0477 | [2] 0.0515 | [3] 0.136 | [4] 0.0296

CC(=O)O[C@@H]1CC[C@@]2(C)[C@H](CC[C@@H]3[C@@H]2C[C@H](OC(C)=O)[C@]2(C)[C@@H](C(C)=O)CC[C@@H]32)C1
inactive: [1] 0.135 | [2] 0.117 | [3] 0.0696 | [4] 0.102

CC(C1OC(C)(C)C(O)C1O)[C@@H]1CC[C@]2(C)C3=CCC4C(C)(C)C(=O)CC[C@]4(C)C3CC[C@@]12C (some centres undefined)
inactive: [1] 0.062 | [2] 0.126 | [3] 0.148 | [4] 0.137

Brc1ccc([C@H]2CN3CCSC3=N2)cc1
active: [3] -0.357 | [7] -0.468 | [8] -0.309
inactive: [5] 0.216 | [6] 0.000942 | [1] 0.234 | [2] 0.105 | [9] -0.0213 | [10] 0.123 | [4] -0.0691 | [11] 0.117 | [12] 0.109

c1ccc(C2CN3CCSC3=N2)cc1 (centres undefined)
inactive: [5] 0.0711 | [6] 0.0575 | [1] 0.0459 | [2] 0.00911 | [9] 0.102 | [10] 0.0185 | [4] 0.107 | [11] 0.166 | [12] 0.00181 | [8] 0.0697
active: [3] -0.215 | [7] -0.261

c1ccc([C@H]2CN3CCSC3=N2)cc1
active: [3] -0.0948 | [7] -0.295
inactive: [5] 0.0743 | [6] 0.0216 | [13] 0.103 | [14] 0.000516 | [1] 0.0991 | [2] 0.0737 | [9] 0.069 | [10] 0.0838 | [15] 0.127 | [16] 0.0938 | [17] 0.0997 | [18] 0.0447 | [4] 0.0839 | [11] 0.126 | [12] 0.0627 | [19] 0.136 | [20] 0.0913 | [21] 0.12 | [22] 0.085 | [8] -0.0899 | [23] 0.0427 | [24] 0.11

CC(=O)O[C@@H]1C=C[C@@]2(C)C(C[C@@H](OC(C)=O)[C@@]3(C)C4=CC(=O)O[C@@H](c5ccoc5)[C@]4(C)CCC23)C1(C)C (some centres undefined)
inactive: [1] 0.0555 | [2] 0.12 | [3] 0.1 | [4] 0.125

CC(=O)O[C@@H]1CC[C@@]2(C)C(=CC=C3[C@@H]4CC[C@H]([C@H](C)/C=C/[C@H](C)C(C)C)[C@@]4(C)CC[C@@H]32)C1
inactive: [1] 0.0486 | [2] 0.129 | [3] 0.176 | [4] 0.156

[Cl][Pt+2][Cl].[NH2-].[NH2-]
inactive: 0.025 µM, library screen: screen2, EWS-FLI1 expression: high (no doxycycline) 0.0701 | 0.025 µM, library screen: screen2, EWS-FLI1 expression: low (doxycycline-induced shRNA knockdown) 0.092 | [13] 0.0436 | [14] 0.101 | [1] 0.0699 | [2] 0.0806 | [9] 0.126 | [10] 0.0568 | [15] 0.119 | [16] 0.0647 | [17] 0.132 | [18] 0.00232 | [3] 0.0557 | [4] 0.0761 | [11] 0.062 | [12] 0.0651 | [19] 0.0695 | [20] 0.05 | [21] 0.0685 | [22] 0.0664 | 25 µM, library screen: screen2, EWS-FLI1 expression: high (no doxycycline) 0.079 | 25 µM, library screen: screen2, EWS-FLI1 expression: low (doxycycline-induced shRNA knockdown) 0.0718 | [23] 0.135 | [24] 0.0626

CC(C)CCC[C@@H](C)[C@H]1CC[C@H]2[C@@H]3CC[C@H]4C[C@@H](O)CC[C@]4(C)[C@H]3CC[C@]12C
inactive: [1] 0.0663 | [2] 0.113 | [3] 0.0848 | [4] 0.113
